Experimental data reported in PubChem BioAssay (Tox21).
Records with an inconclusive call do not appear. Calls of active or inactive are those of the source. Calls come from the whole dose curve.

experiment: qHTS assay to identify small molecule agonists of the endoplasmic reticulum stress response signaling pathway - cell viability counter screen (AID 1159517); settings: ESRE-bla HeLa viability, CellTiter-Glo luminescence, 5 h; series mostly up to 61 µM; note: nearly all actives have a fitted effect of over 50% in size
From the text: U.S. Tox21 Program National Center for Advancing Translational Sciences [NCATS] NIH Chemical Genomics Center [NCGC] U.S. Environmental Protection Agency [EPA] National Institutes of Environmental Health Sciences [NIEHS] National Toxicology Program [NTP] U.S. Food and Drug Administration [FDA] Tox21 Assay Overview: Endoplasmic Reticulum (ER) plays an important role in cellular signaling, protein folding/maturation, stress response, lipid biosynthesis, calcium storage and release etc. Under stress conditions, proteins in ER misfold or unfold, and leading to the expression of ER stress responsive genes. ER stress has been associated with a variety of pathophysiological conditions such as cancer, inflammation, neurodegenerative diseases, diabetes, ischemic heart disease etc. To identify the compounds that induce ER stress response, an ER stress reporter cell line, CellSensor ESRE-bla HeLa (Life Technologies, Carlsbad, CA) containing a beta-lactamase reporter gene under control of the Endoplasmic reticulum Stress Response Element (ESRE) was used to screen Tox21 10K compound library. The cytotoxicity of the Tox21 compound library against the ESRE-bla HeLa cell line was tested in parallel by measuring cell viability using the CellTiter-Glo assay in the same wells.
Tox21 Assay Protocol Summary: ESRE-bla HeLa cells were dispensed at 1,500 cells/6 uL of assay medium per well into black wall/clear-bottom 1536-well plates using a Multidrop Combi (ThermoFisher Scientific, Waltham, MA) dispenser. After the assay plates were incubated at 37 C and 5% CO2 for an overnight, 23 nL of compounds dissolved in DMSO, positive controls or DMSO only was transferred to the assay plate by a Pintool station (Kalypsys, San Diego, CA). The assay plates were incubated at 37 C and 5% CO2 for 5 hr. One uL of LiveBLAzer B/G FRET substrate (Life Technologies) was added using a FRD (Flying Reagent Dispenser, Aurora Discovery, San Diego, CA) and the plates were incubated at room temperature for 2 hr. Fluorescence intensity (405 nm excitation, 460 nm and 530 nm emissions) was measured using an Envision plate reader (PerkinElmer, Shelton, CT). For cytotoxicity, 4 ul/well of CellTiter-Glo reagent was added into the assay plates using an FRD. After 30 min incubation at room temperature, the luminescence intensity was measured using a ViewLux plate reader (PerkinElmer).
% is set by controls: 0 for no effect and ±100 for the full control effect.

Structure (SMILES)	outcome	activity change, negative = cytotoxicity
O=S(=O)(O)c1ccc(Cl)cc1	inactive	–
N#Cc1ccccc1C#N	inactive	–
O=C[C@@H](O)[C@H](O)[C@H](O)CO	inactive	–
CCCCCCCC(=O)N(C)C	inactive	–
CCOC(=O)c1ccc(N(C)C)cc1	inactive	–
CCN1CCN(C(=O)N[C@@H](C(=O)N[C@@H]2C(=O)N3C(C(=O)O)=C(CSc4nnnn4C)CS[C@H]23)c2ccc(O)cc2)C(=O)C1=O	inactive	–
CC1(C)CC(N)CC(C)(C)N1	inactive	–
Nc1nc(Cl)cc(Cl)n1	inactive	–
C/C(Cl)=C/CCl	inactive	–
Cc1cc(=O)oc2cc(O[C@@H]3SC[C@@H](O)[C@H](O)[C@H]3O)ccc12	inactive	–
CCN1CCN(C(=O)N[C@@H](C(=O)N[C@@H]2C(=O)N3[C@@H]2SC(C)(C)[C@H]3C(=O)O)c2ccccc2)C(=O)C1=O	inactive	–
O=C(c1ccccc1)c1cccc(O)c1	inactive	–
C=CC(=O)OCCOCCOCC	inactive	–
Cc1cc2c(cc1CC(=O)c1sccc1S(=O)(=O)Nc1onc(C)c1Cl)OCO2	inactive	–
CN(C)CCC[C@@]1(c2ccc(F)cc2)OCc2cc(C#N)ccc21	inactive	–
NNC(=O)CCCCC(=O)NN	inactive	–
CC(C)OCCO	inactive	–
O=C1Nc2ccccc2C1=O	inactive	–
CN1CCN(C(=O)C2CCCCC2)CC1	inactive	–
C[n+]1ccccc1/C=N/O	inactive	–

Structure (SMILES)	outcome	activity change, negative = cytotoxicity
O=C1c2ccccc2C(=O)N1CO	inactive	–
CCCCCCCCCCCCCCCCN(C)C	–	-14.5% [at 6.95 µM] (inactive)
CCCCCCC(O)CO (stereo not given)	inactive	–
Cc1ccc(O)c(C(=O)c2ccccc2)c1	inactive	–
CCCOc1ccc(C(=O)OCCN(CC)CC)cc1N	inactive	–
C[C@@H]1NC(=O)[C@@H](N)CNC(=O)[C@H](C2CCNC(N)=N2)NC(=O)/C(=C/NC(N)=O)NC(=O)[C@H](CNC(=O)C[C@@H](N)CCCN)NC1=O (stereo not given in full)	–	13.9% [at 0.628 µM] (inactive)
COC(=O)c1ccc(NC(C)=O)cc1OC	inactive	–
COc1ccc(Cl)cc1C	inactive	–
CC(C)(C)c1ccc(N)cc1	inactive	–
CNCCc1ccccn1	inactive	–
N=C(N)N1CCc2ccccc2C1	–	3.62% [at 6.95 µM] (inactive)
CCCCN1C(=O)c2ccccc2C1=O	inactive	–
CC(=O)OC1CCC(C(C)(C)C)CC1 (stereo not given)	inactive	–
O=C1CCCc2c(O)cccc21	inactive	–
NCC1CCC(C(=O)Oc2ccc(CCC(=O)O)cc2)CC1 (stereo not given)	inactive	–
Cc1cccc(N)n1	inactive	–
CC(O)CCCCn1c(=O)c2c(ncn2C)n(C)c1=O (stereo not given)	inactive	–
Nc1ccc(C(=O)NCC(=O)O)cc1	inactive	–
CC(C)=CCC/C(C)=C\C#N	inactive	–
COC(=O)c1ccccc1Cl	inactive	–
